Test results published in paper PMC5540273 (PLoS ONE, 2017).
Where “and” joins values, the source holds several entries; their conditions need not be identical. Identical values can stand only once. Like-named read-outs stand apart in the source and are kept apart here.

Tests used:
DAPK1 = conditions: concentration: 1 μM, replicates: in singlicate, n = 1
DAPK2 = conditions: concentration: 1 μM, replicates: in singlicate, n = 1
DAPK3 = conditions: concentration: 1 μM, replicates: in singlicate, n = 1
DCAMKL1 = tested on: T1, DCAMKL1; conditions: concentration: 1 μM, replicates: in singlicate, n = 1
T1 construct: gene DCLK1

DCAMKL2 = tested on: T2, DCAMKL2; conditions: concentration: 1 μM, replicates: in singlicate; n = 1
T2 construct: gene DCLK2

DCAMKL3 = tested on: T3, DCAMKL3; conditions: concentration: 1 μM, replicates: in singlicate, n = 1
T3 construct: gene DCLK3

DDR1 = conditions: concentration: 1 μM, replicates: in singlicate, n = 1
DDR2 = conditions: concentration: 1 μM, replicates: in singlicate, n = 1
DLK = tested on: T4, DLK; conditions: concentration: 1 μM, replicates: in singlicate, n = 1
T4 construct: gene MAP3K12

DMPK2 = tested on: T5, DMPK2; conditions: concentration: 1 μM, replicates: in singlicate, n = 1
T5 construct: gene CDC42BPG
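Also: KINOMEscan kinase panel screen.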

Compound	%Inh (DAPK1)	%Inh (DAPK2)	%Inh (DAPK3)	%Inh (DCAMKL1)	%Inh (DCAMKL2)	%Inh (DCAMKL3)	%Inh (DDR1)	%Inh (DDR2)	%Inh (DLK)	%Inh (DMPK2)	%Inh (DAPK1; 1 µM)	%Inh (DAPK2; 1 µM)	%Inh (DAPK3; 1 µM)	%Inh (DCAMKL1; 1 µM)	%Inh (DCAMKL3; 1 µM)	%Inh (DDR1; 1 µM)	%Inh (DDR2; 1 µM)	%Inh (DLK; 1 µM)	%Inh (DMPK2; 1 µM)
CC(C)Oc1ccc2c(-c3ccnc(Nc4ccc(N5CCN(C)CC5)cc4)n3)cnn2n1 [GW696155]	97.9%	90.3%	99.6%	93.5%	91%	99.2%	45%	74%	89%	13%	–	–	–	–	–	–	–	–	–
CCc1ccnc(/C=C/c2n[nH]c3cc(Sc4ccccc4C(=O)NC)ccc23)c1	17%	0%	0%	0%	0%	8%	0%	13%	30%	0%	–	–	–	–	–	–	–	–	–
O=C(NCCNc1ccnc(Nc2ccc(F)cc2)n1)Nc1ccccc1F [GSK1379880]	0%	0%	9%	19%	0%	24%	29%	18%	0%	0%	–	–	–	–	–	–	–	–	–
CC(C)(C)n1cnc2c(N)ncnc21 [SKF-97359]	78%	19%	0%	0%	0%	11%	0%	0%	31%	0%	–	–	–	–	–	–	–	–	–
Cc1cccc(-c2nc(Nc3ccc4ncsc4c3)c3ccccc3n2)n1 [GW867588]	0%	0%	23%	0%	7%	0%	0%	35%	0%	9%	–	–	–	–	–	–	–	–	–
Cc1nnc(-c2ccc(C)c(-c3ccc(C(=O)Nc4ccc(NS(C)(=O)=O)cc4)cc3)c2)o1 [GW702865]	8%	3%	18%	8%	0%	0%	0%	46%	0%	0%	–	–	–	–	–	–	–	–	–
COc1ccc(S(=O)(=O)NC2CCN(c3cc(C)nc(Nc4cccc(C#N)c4)n3)CC2)cc1.O=C(O)C(F)(F)F [GSK1653539]	0%	0%	23%	0%	0%	34%	0%	9%	0%	0%	–	–	–	–	–	–	–	–	–
Cn1cc(-c2ccc3c(c2)CCN3C(=O)Cc2ccccc2Cl)c2c(N)ncnc21 [GSK2608885]	0%	0%	5%	13%	1%	35%	100%	93.4%	6%	100%	–	–	–	–	–	–	–	–	–
Nc1nc(-c2ccc3c(N)n[nH]c3c2)cc(N2CCCC2)n1 [GSK2227430]	0%	0%	1%	13%	0%	0%	7%	3%	0%	0%	–	–	–	–	–	–	–	–	–
Cl.Nc1ncnc2occ(-c3ccc(NC(=O)Nc4cc(C(F)(F)F)ccc4F)cc3)c12 [SB-707548]	24%	14%	14%	17%	4%	0%	100%	98.3%	21%	24%	–	–	–	–	–	–	–	–	–
O=C(NCCNc1ccnc(Nc2ccc(F)cc2)n1)c1cc2ccccc2s1 [GSK1379874]	0%	0%	0%	0%	0%	0%	0%	1%	33%	0%	–	–	–	–	–	–	–	–	–
COc1cc2c(cc1OCCN1CCN(C)CC1)ncc1c3ccc(C#N)cc3[nH]c21	44%	0%	7%	40%	0%	100%	0%	8%	78%	0%	–	–	–	–	–	–	–	–	–
O=C(Nc1n[nH]c2cc(-c3cccc(F)c3)ccc12)C1CC1 [SB-735464]	1%	11%	0%	11%	0%	0%	4%	8%	0%	0%	–	–	–	–	–	–	–	–	–
Cc1cccc(-c2nc(-c3ccc(S(C)(=O)=O)cc3)sc2-c2ccncc2)c1	4%	0%	0%	0%	0%	0%	0%	9%	0%	53%	–	–	–	–	–	–	–	–	–
COCCNC(=O)c1ccc(-c2cc(C(=O)NC3CC3)cc(F)c2C)cc1 [GW868318]	10%	0%	28%	12%	19%	13%	21%	21%	6%	0%	–	–	–	–	–	–	–	–	–
Cl.Oc1cccc(Nc2ccnc3cc(-c4ccncc4)ccc23)c1 [GW494601]	5%	3%	15%	4%	0%	8%	68%	82%	54%	0%	–	–	–	–	–	–	–	–	–
O=c1cc(N2CCOCC2)nc2n(Cc3cccc4ccccc34)ccn12 [GSK2333389]	0%	0%	0%	0%	0%	2%	14%	0%	0%	0%	–	–	–	–	–	–	–	–	–
N#Cc1ccc(-c2cc(-c3c[nH]nc3-c3ccccn3)ccn2)cc1 [GW693028]	0%	0%	16%	8%	17%	0%	0%	1%	40%	0%	–	–	–	–	–	–	–	–	–
Fc1ccc(-c2ncn(CCCN3CCOCC3)c2-c2cccnc2)cc1 [SB-211743]	9%	0%	28%	19%	6%	3%	0%	24%	0%	0%	–	–	–	–	–	–	–	–	–
CN1c2ccc(CNc3ccc(F)cc3)cc2-c2c(cnn2C)S1(=O)=O	11%	0%	0%	14%	0%	0%	4%	35%	0%	0%	–	–	–	–	–	–	–	–	–
Cc1c2ccc(N(C)c3ccnc(Nc4cccc(S(N)(=O)=O)c4)n3)cc2nn1Cc1ccccc1.Cl.Cl [GW787226]	0%	1%	0%	24%	0%	0%	97.7%	96.8%	0%	0%	–	–	–	–	–	–	–	–	–

Compound	%Inh (DAPK1)	%Inh (DAPK2)	%Inh (DAPK3)	%Inh (DCAMKL1)	%Inh (DCAMKL2)	%Inh (DCAMKL3)	%Inh (DDR1)	%Inh (DDR2)	%Inh (DLK)	%Inh (DMPK2)	%Inh (DAPK1; 1 µM)	%Inh (DAPK2; 1 µM)	%Inh (DAPK3; 1 µM)	%Inh (DCAMKL1; 1 µM)	%Inh (DCAMKL3; 1 µM)	%Inh (DDR1; 1 µM)	%Inh (DDR2; 1 µM)	%Inh (DLK; 1 µM)	%Inh (DMPK2; 1 µM)
Fc1ccc(-c2nn3c(OCC(F)(F)F)cccc3c2-c2ccncc2)cc1 [GW514784]	0%	0%	0%	0%	0%	36%	80%	81%	40%	95.3%	–	–	–	–	–	–	–	–	–
CNc1ncnc2[nH]ncc12 [SKF-18355]	7%	0%	0%	33%	15%	0%	0%	64%	11%	0%	–	–	–	–	–	–	–	–	–
O=C(Nc1cccc(-c2nn3ncccc3c2-c2ccnc(Nc3cccc(C(F)(F)F)c3)n2)c1)c1c(F)cccc1F [GSK299495]	0%	0%	1%	13%	0%	4%	100%	56%	41%	92.6%	–	–	–	–	–	–	–	–	–
Cc1nnc(-c2ccc3ncc(-c4ccc(S(C)=O)cc4)n3c2)o1 (centres unmarked)	22%	0%	0%	18%	0%	0%	8%	24%	0%	0%	–	–	–	–	–	–	–	–	–
COc1ccc(Nc2nccc(N3CCC(NC(=O)Nc4cc(C)ccc4C)C3)n2)cc1 (centres unmarked) [GSK1379741]	0%	0%	10%	0%	0%	4%	23%	0%	0%	0%	–	–	–	–	–	–	–	–	–
COc1ccc(Nc2ncc(C#N)c(Nc3ccccc3C(N)=O)n2)cc1N1CCN(C)CC1.Cl [GSK1558669]	97.8%	98.5%	99.2%	97.4%	100%	99.6%	100%	94.2%	97.8%	89%	–	–	–	–	–	–	–	–	–
NCC(NC(=O)c1cc(-c2cn[nH]c2)c(-c2ccnc3[nH]ccc23)s1)c1ccccc1.O=C(O)C(F)(F)F.O=C(O)C(F)(F)F (centres unmarked) [GSK1325775]	71%	37%	87%	6%	0%	0%	0%	43%	37%	89%	–	–	–	–	–	–	–	–	–
Cc1nnc(-c2ccc3occ(-c4ccc(C(C)O)cc4)c3c2)o1 (centres unmarked)	7%	0%	0%	13%	12%	11%	12%	12%	0%	3%	–	–	–	–	–	–	–	–	–
[2H]C([2H])(c1cccc(C(F)(F)F)c1C)n1ccn2c(=O)nc(N3CCOCC3)cc12 [GSK2336394]	26%	0%	6%	8%	18%	21%	0%	0%	10%	0%	–	–	–	–	–	–	–	–	–
Fc1ccc(-c2ncn(CCCN3CCOCC3)c2-c2ccccn2)cc1 [SB-211742]	17%	0%	10%	12%	0%	12%	0%	27%	20%	0%	–	–	–	–	–	–	–	–	–
O=C(NCCCN1CCOCC1)c1cccc(Nc2nccc(Nc3ccc(Oc4ccccc4)cc3)n2)c1 [GW663929]	48%	35%	81%	38%	0%	3%	35%	50%	13%	16%	–	–	–	–	–	–	–	–	–
CCn1cnc2c(N)ncnc21 [GW345098]	14%	5%	18%	7%	7%	25%	18%	0%	0%	9%	–	–	–	–	–	–	–	–	–
Cc1ccc(NC(=O)c2ccnc(N3CCN(C)CC3)c2)cc1-c1ccc(C(=O)NCC2CC2)cc1 [GW775604]	5%	0%	0%	0%	15%	0%	77%	59%	0%	0%	–	–	–	–	–	–	–	–	–
CC(C)(CN)c1nc(-c2ccc(Cl)c(O)c2)c(-c2ccncc2)[nH]1.O=C(O)C(F)(F)F [SB-477794]	–	–	–	–	0%	–	–	–	–	–	11% and 19%	0% and 5%	33% and 17%	7% and 3%	29% and 36%	94.5% and 90.8%	80% and 78%	37% and 42%	90.8% and 88%
O=c1cc(N2CCOCC2)nc2n(Cc3cccc(C(F)(F)F)c3)ccn12 [GSK2297543]	0%	9%	10%	21%	10%	0%	0%	2%	0%	0%	–	–	–	–	–	–	–	–	–
c1ccc(-c2n[nH]cc2-c2ccnc3ccccc23)nc1 [GW271431]	0%	0%	26%	12%	11%	0%	8%	0%	3%	18%	–	–	–	–	–	–	–	–	–
Cc1c(Cn2c(C)nn3c(=O)cc(N4CCOC(C)C4)nc23)cccc1C(F)(F)F (centres unmarked) [GSK2344444]	2%	0%	0%	0%	0%	21%	14%	0%	0%	0%	–	–	–	–	–	–	–	–	–
COc1cc2ncn(-c3cc(OCc4sccc4Cl)c(C(N)=O)s3)c2cc1OC [GSK448459]	12%	2%	36%	5%	4%	0%	0%	12%	32%	0%	–	–	–	–	–	–	–	–	–
c1ccc(-c2cc(-c3c[nH]nc3-c3ccccn3)ccn2)cc1 [GW576604]	8%	0%	22%	0%	23%	12%	0%	24%	26%	0%	–	–	–	–	–	–	–	–	–
CN(C1=C(c2ccccc2)C(=O)NC1=O)c1ccccc1 [SB-334860]	26%	0%	8%	19%	11%	0%	0%	4%	9%	12%	–	–	–	–	–	–	–	–	–
